# Screening results deposited in PubChem by National Center for Advancing Translational Sciences (NCATS).
# hNpr1 antagonist: antagonists of human natriuretic peptide receptor Npr1. actives 1.6% (n = 76,000). Potency, µM (series often up to 46.3 µM), without a hit: at the highest dose activity change, negative = inhibition, usual class: inhibitors. P16066. HEK293 hNpr1 GloSensor cGMP, ANP-stimulated luminescence; calls by dose curve; note: % is set by controls: 0 for no effect and ±100 for the full control effect; nearly all actives have a fitted effect of over 60% in size
# Target sequence (P16066 whole entry, looked up): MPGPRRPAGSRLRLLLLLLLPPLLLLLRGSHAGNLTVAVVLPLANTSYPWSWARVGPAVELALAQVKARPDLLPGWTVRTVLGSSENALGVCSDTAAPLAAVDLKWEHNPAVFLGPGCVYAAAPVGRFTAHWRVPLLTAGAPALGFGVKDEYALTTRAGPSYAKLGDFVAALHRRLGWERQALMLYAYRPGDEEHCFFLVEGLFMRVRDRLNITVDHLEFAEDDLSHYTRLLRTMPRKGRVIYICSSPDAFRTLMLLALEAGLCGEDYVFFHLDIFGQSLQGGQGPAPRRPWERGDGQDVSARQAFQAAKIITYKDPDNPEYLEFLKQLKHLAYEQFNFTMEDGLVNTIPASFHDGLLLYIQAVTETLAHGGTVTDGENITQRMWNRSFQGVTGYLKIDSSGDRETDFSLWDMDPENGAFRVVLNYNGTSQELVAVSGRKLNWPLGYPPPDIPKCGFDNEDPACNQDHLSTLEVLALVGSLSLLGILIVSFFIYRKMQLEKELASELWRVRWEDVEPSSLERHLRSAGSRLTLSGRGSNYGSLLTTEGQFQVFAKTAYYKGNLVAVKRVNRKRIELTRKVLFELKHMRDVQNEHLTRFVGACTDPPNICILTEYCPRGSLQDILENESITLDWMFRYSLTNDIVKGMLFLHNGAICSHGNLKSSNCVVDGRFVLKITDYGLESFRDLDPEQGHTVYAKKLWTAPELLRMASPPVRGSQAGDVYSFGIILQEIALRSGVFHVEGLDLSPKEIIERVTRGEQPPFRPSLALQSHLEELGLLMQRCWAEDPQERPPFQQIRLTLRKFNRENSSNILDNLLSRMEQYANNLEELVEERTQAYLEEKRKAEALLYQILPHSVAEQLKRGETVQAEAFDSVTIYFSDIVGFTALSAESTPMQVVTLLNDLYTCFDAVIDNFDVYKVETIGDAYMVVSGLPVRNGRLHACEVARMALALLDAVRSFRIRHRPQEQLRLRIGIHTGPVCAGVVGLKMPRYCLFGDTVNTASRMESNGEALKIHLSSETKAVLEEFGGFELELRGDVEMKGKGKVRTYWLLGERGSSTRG
#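 HEK293 cells stably expressing human Npr1 and cGMP GloSensor pGS-40F, loaded 2 h with 2% GloSensor reagent, given compound 30 min at room temperature. Luminescence read before and 20 min after 0.1 nM hNppA.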
# HEK cytotox: cytotoxic compounds in HEK 293 cells; HEK 293 viability, ATP luminescence (CellTiter-Glo), 48-72 h; Potency, µM (series often up to 115 µM), inactives show at the top dose activity change, negative = cytotoxicity, usual class: inhibitors; actives 6.6% (n = 94,000); AID 1345083; note: % is set by controls: 0 for no effect and ±100 for the full control effect; nearly all actives have a fitted effect of over 60% in size
#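 Cells seeded first (HEK 293, 250 cells/well), then compound added by pintool. Incubation ran 48 or 72 hr at 37 degree Celsius. CellTiter-Glo was added and luminescence imaged after 10 min at room temperature.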
# FLuc inh-1: blocks purified firefly luciferase enzyme activity; P08659; purified P. pyralis luciferase, luminescence, biochemical; Potency, µM (titrated, usually from 115 µM), hits mostly inhibitors; actives 2.5% (n = 76,000); note: % is set by controls: 0 for no effect and ±100 for the full control effect; nearly all actives have a fitted effect of over 65% in size
#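 Inhibitors were tested against purified firefly luciferase in a biochemical, low-substrate format (both substrates at 10uM) and luminescence measured with a CCD imager.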
# 3T3 cytotox: NIH 3T3 cell cytotoxicity; NIH 3T3 viability, CellTiter-Glo ATP luminescence, 48-72 h; Potency, µM (doses to about 96.7 µM), for inactives: top-dose activity change, negative = cytotoxicity, hits mostly inhibitors; actives 4.3% (n = 94,000); note: % is set by controls: 0 for no effect and ±100 for the full control effect; nearly all actives have a fitted effect of over 55% in size
#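 Cytotoxicity was measured by CellTiter-Glo ATP luminescence after 48 or 72 h compound exposure at 37 °C. Mouse NIH 3T3 fibroblasts were seeded at 400 cells/well and dosed by 23 nL pin transfer.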
# FLuc SDR -ATP: binders stabilizing firefly luciferase, without ATP; shares compounds with FLuc inh-1; Purified FLuc-C-HiBiT, Nano-Glo HiBiT luminescence, no ATP; Potency, µM (top dose mostly 32.7 µM), inactives show at the top dose activation (signal gain), actives largely listed as activators; actives 7.8% (n = 1,300); note: nearly all actives have a fitted effect of over 55% in size
# FLuc SDR ATP: binders stabilizing firefly luciferase, plus ATP; shares compounds with FLuc inh-1; purified FLuc-C-HiBiT + ATP, HiBiT complementation luminescence; Potency, µM (top dose mostly 32.7 µM), for inactives: at the highest dose activation (gain of signal), most hits filed as activators; actives 8.7% (n = 1,300);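 note: signal reports ligand binding via conformational change of the enzyme rather than luciferase catalysis; % of control where 0% means no effect; nearly all actives have a fitted effect of over 55% in size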
# FLuc inh-2: blocks firefly luciferase enzymatic activity. shares compounds with FLuc inh-1. purified FLuc-C-HiBiT enzyme, luciferin luminescence. Potency, µM (series often up to 32.7 µM), inactives show at the highest dose activity change, negative = inhibition, most hits filed as inhibitors. actives 42% (n = 1,300). AID 1963320; note: % is set by controls: 0 for no effect and ±100 for the full control effect; nearly all actives have a fitted effect of over 70% in size
# Starred values were filed as active, the others as inactive; i = inactive; ? = inconclusive; . = not tested or not shown; [ ] = dose if it differs, or a comment. Rows were chosen to be rich in hits. Some 11% of all compounds tested hit in one or more screens of this group. Unless noted, calls come from the whole dose curve; as a rule, active = well fitted curve in the direction sought with a large enough effect; inconclusive = small, poorly fitted or top-dose-only effect, or another doubt; inactive = no such curve, though single readings can be large; an effect the other way counts as inactive or inconclusive. Potency is the fitted concentration of half-maximal effect.
SMILES,hNpr1 antagonist,HEK cytotox,FLuc inh-1,3T3 cytotox,FLuc SDR -ATP,FLuc SDR ATP,FLuc inh-2
COc1cccc(CNC(=O)c2c(C)noc2-c2cccs2)c1,-3%,?,i,?,.,.,.
COC[C@H]1CCCN1[C@@H]1[C@H](O)[C@H](CO)O[C@@H]1CNCc1cccc(Cl)c1,5%,i,i,i,.,.,.
O=C(NCc1ccco1)Nc1cccc(-c2ccc(N3CCCC3)nn2)c1,-22%,?,7.1µM*,?,?,?,?
CCc1nc(-c2ccc(OC3CCN(C(=O)C4CC4)C3)cc2)no1 (stereo unspecified),?,?,7.9µM*,?,27%,20%,?
Cc1cc(C2CC(C(=O)NCc3ccc4c(c3)OCO4)CN(C(=O)c3ccccc3)C2)ccc1F (stereo unspecified),-17%,?,i,?,.,.,.
Cc1ccc2c(c1)sc1nc(-c3cc4ccccc4oc3=O)cn12,.,.,.,.,29%,?,0.25µM*
Cc1nonc1COc1ccc(C(=O)Nc2cccc(-c3nc4ccccc4s3)c2)cc1,.,.,.,.,9%,10%,?
CNC(=O)c1ccc(CC2CCN(C(C)=O)CC2)cc1,6%,-26%,i,-27%,.,.,.
COc1cccc(C(=O)Nc2ccc(-c3nc4ccc(C)cc4s3)cc2)c1OC,.,.,.,.,15%,10%,-4%
COc1ccc(-c2cc3c(cn2)CN(C(C)=O)CCN3)cc1,.,.,.,.,28%[49.3 µM],18%[49.3 µM],13µM*
CC(C)c1ccc(C(=O)Nc2ccc(-c3nc4ccccc4s3)c(Cl)c2)cc1,.,.,.,.,12%,7%,-9%
Oc1cc(-c2nc3ccccc3s2)cc2c1OCCN(Cc1cccn1-c1ccccn1)C2,.,.,.,.,14%,11%,-19%
Cc1ccc(-c2cc(C(=O)N3CCC(Cc4nncn4CC4CC4)CC3)c3ccccc3n2)cc1C,?,?,1.6µM*,20µM*,12µM*,?,2µM*
O=C(NCCc1ccccc1)c1ccc2nc(-c3cccnc3)oc2c1,.,1%,.,-22%,.,.,.
CCc1ccc(C(=O)Nc2ccc3c(N4CCOCC4)ncnc3c2)cc1,2%,?,10µM*,8.9µM*,?,?,7.9µM*
Fc1ccc(-n2ncc3c(N4CCCCC4)nc(NN4CCOCC4)nc32)cc1,.,.,.,.,11%,8%,3%
O=C(Nc1cc(-c2nc3ccccc3s2)ccc1Cl)c1cc2ccccc2o1,.,.,.,.,15%,11%,-1%
CSCC(=O)Nc1nn(-c2ccc(F)cc2)c2cccc(N3CCOCC3)c12,?,?,6.3µM*,?,23%,16%,?
COCCN1CCNc2cc(-c3cccc(N(C)C)c3)ncc2C1,.,.,.,.,31%[49.3 µM],?,16µM*
O=C(NCc1cccc(Cl)c1)c1ccc2nnc(C3CC3)n2c1,.,-18%[172 µM],.,?,.,.,.
Cc1ccc(C(=O)O)cc1Nc1nc2ccccc2n2nnnc12,.,.,.,.,13%,11%,?
COc1cccc(CN2CCc3c(cc(C(=O)Nc4cc(C)ccc4OC)n3C)C2)c1,-6%,32µM*,8.9µM*,?,12%,14%,-11%
COc1ccc(-c2cn3nc(SCC(=O)Nc4cc(C)cc(C)c4)ccc3n2)cc1,.,.,.,.,15%,12%,?
O=C(NCc1ccc(F)cc1)C1CCN(C(=O)c2ncn3c2COC(c2ccc(Cl)cc2)C3)CC1 (stereo unspecified),1%,8%,?,-1%,.,.,.
C#CCNC(=O)c1nc2cccnc2n(Cc2ccc(OC)cc2)c1=O,.,-17%,.,-19%,.,.,.
SMILES,hNpr1 antagonist,HEK cytotox,FLuc inh-1,3T3 cytotox,FLuc SDR -ATP,FLuc SDR ATP,FLuc inh-2
COC(=O)NC1CCN(c2nccc(Nc3ccc(OC)cc3)n2)CC1,.,?,.,-33%,.,.,.
Cn1cc(CN2CCc3nc(C(=O)Nc4ccccc4)oc3CC2)cn1,.,.,.,.,23%[49.3 µM],17%[49.3 µM],?
COc1ccc(NC(=O)c2cc3ccccc3o2)c(OC)c1,.,.,.,.,19%,14%,?
COc1ccc(-c2nc3ccccc3s2)cc1NC(=O)COc1ccc(C)cc1,.,.,.,.,9%,6%,-11%
CCOc1ccc(C(=O)Nc2cc(-c3nc4ccccc4s3)ccc2OC)cc1,.,.,.,.,17%,9%,-5%
Cc1nn(C)c(C)c1CCN(C)C(=O)CCC1CCN(C(=O)c2ccccc2Cl)CC1,.,-15%,.,-21%,.,.,.
COc1cccc(-c2cn3ncsc3n2)c1,.,.,.,.,22%,16%,?
